Screens: PubChem, National Center for Advancing Translational Sciences (NCATS)
3T3 cytotox: NIH 3T3 cell cytotoxicity; NIH 3T3 viability, CellTiter-Glo ATP luminescence, 48-72 h; Potency, µM (titrated, usually from 96.7 µM), inactives show top-dose activity change, negative = cytotoxicity, actives largely listed as inhibitors; actives 4.3% (n = 94,000); AID 1345082; also: nearly all actives have a fitted effect of over 55% in size
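Luminescent ATP readout (CellTiter-Glo, 10 min RT) after 48 or 72 hr compound exposure of NIH 3T3 cells seeded at 400 cells/well in 1536-well format; quantitative HTS.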
Luciferase inh: inhibitors of firefly (Photinus pyralis) luciferase; AID 1347043; purified P. pyralis luciferase, luminescence, biochemical; Potency, µM (titrated, usually from 115 µM), actives largely listed as inhibitors; P08659; actives 2.5% (n = 76,000); also: nearly all actives have a fitted effect of over 65% in size
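FLuc 10nM, D-luciferin 10uM, ATP 10uM, Mg acetate 10mM, Tris acetate pH 7.5, Tween/BSA; cpd qHTS; enzyme added last; CCD luminescence.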
HEK cytotox: kills HEK 293 cells. actives 6.6% (n = 94,000). Potency, µM (highest dose often 115 µM), for the others: top-dose activity change, negative = cytotoxicity, hits mostly inhibitors. HEK 293 viability, ATP luminescence (CellTiter-Glo), 48-72 h; also: nearly all actives have a fitted effect of over 60% in size
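CellTiter-Glo luminescence (cellular ATP) was read after 48 or 72 hr of compound exposure at 37 degree Celsius. Cells were HEK 293 plated at 250 cells/well.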
NPR1 antag: blocks ANP-stimulated signaling of human Npr1 receptor. P16066. Potency, µM (series often up to 46.3 µM), inactives show at the top dose activity change, negative = inhibition, usual class: inhibitors. HEK293 hNpr1 GloSensor cGMP, ANP-stimulated luminescence. actives 1.6% (n = 76,000); calls by dose curve; also: nearly all actives have a fitted effect of over 60% in size
Target sequence (P16066 whole entry, looked up): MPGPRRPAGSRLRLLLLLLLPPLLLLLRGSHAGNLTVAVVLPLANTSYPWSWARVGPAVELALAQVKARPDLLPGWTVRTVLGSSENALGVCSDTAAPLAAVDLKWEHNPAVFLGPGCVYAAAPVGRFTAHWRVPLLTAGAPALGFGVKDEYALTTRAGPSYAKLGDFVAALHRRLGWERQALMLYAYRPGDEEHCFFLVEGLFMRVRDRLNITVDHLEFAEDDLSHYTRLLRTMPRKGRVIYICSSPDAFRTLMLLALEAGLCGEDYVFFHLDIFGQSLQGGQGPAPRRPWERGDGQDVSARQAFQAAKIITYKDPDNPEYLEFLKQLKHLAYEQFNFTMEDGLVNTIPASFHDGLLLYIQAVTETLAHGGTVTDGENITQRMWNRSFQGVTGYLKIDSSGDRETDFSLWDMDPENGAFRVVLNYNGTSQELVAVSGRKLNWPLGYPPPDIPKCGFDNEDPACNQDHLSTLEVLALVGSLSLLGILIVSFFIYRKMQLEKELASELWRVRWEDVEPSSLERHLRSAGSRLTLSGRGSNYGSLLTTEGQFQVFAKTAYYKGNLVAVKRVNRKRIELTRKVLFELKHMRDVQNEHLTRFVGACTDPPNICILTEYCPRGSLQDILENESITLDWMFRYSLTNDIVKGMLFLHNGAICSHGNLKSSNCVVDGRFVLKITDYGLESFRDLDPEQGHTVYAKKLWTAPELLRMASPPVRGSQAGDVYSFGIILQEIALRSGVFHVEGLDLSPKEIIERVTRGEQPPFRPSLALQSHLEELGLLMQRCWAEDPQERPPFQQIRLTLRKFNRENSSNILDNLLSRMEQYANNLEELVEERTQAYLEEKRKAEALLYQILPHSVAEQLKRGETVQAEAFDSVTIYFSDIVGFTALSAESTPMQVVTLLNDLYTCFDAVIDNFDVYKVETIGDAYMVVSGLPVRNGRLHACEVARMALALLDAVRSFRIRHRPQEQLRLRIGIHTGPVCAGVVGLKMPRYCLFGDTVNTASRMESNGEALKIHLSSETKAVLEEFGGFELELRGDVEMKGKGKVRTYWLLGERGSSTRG
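HEK293 cells stably expressing human Npr1 and cGMP GloSensor pGS-40F, loaded 2 h with 2% GloSensor reagent, given compound 30 min at room temperature. Luminescence read before and 20 min after 0.1 nM hNppA.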
Starred values were filed as active, the others as inactive; i = inactive; ? = inconclusive; . = no result given; ! = not active in a repeat; [ ] = remark or other dose. Rows were chosen to be rich in hits. Some 11% of all compounds tested hit in one or more screens of this group. Unless noted, calls follow the shape of the dose curve; as a rule, active = well fitted curve in the direction sought with a large enough effect; inconclusive = small, poorly fitted or top-dose-only effect, or another doubt; inactive = no such curve, though single readings can be large; an effect the other way counts as inactive or inconclusive. % is scaled to controls: 0 for no effect and ±100 for the full control effect; potency is read from the fitted curve at half-maximal effect.

SMILES	3T3 cytotox	Luciferase inh	HEK cytotox	NPR1 antag
O=C(C1CCOC1)N1CC(Oc2ccc(-c3nc(-c4ccccc4)no3)cc2)C1 (centres undefined)	?	14µM*	?	3.2µM*
COCC(=O)N1CCC(N2C(=O)c3c(c(C)nn3-c3ccccc3)C2C)CC1 (centres undefined)	28µM*!	.	-20%	.
CC(C)(C)C(=O)NCCNC(=O)c1cccc(-c2ccc(C(F)(F)F)cc2)c1	45µM*	.	25µM*	.
CC1(c2ccccc2)N(Cc2ccccc2)C(=O)OC12CCN(C(=O)Cc1ccc(O)cc1)CC2 (centres undefined)	6.3µM*	i	?	-17%
CCCCn1c(=O)c(C(=O)N2CCN(C(=O)c3cccc(Cl)c3)CC2)nc2cccnc21	?	.	-18%	.
C[C@H]1[C@@H]2[C@H]3OC(=O)[C@@H](C)[C@@H]3CC[C@@]2(C)CC[C@@H]1NC(=O)c1ccccn1	-22%[174 µM]	i	100µM*	-14%[70.6 µM]
COCCN1Cc2ccc(NCc3ccccc3)nc2C(C)(C(=O)N(C)CCOC)C1 (centres undefined)	?	i	?	2%[70.6 µM]
COc1ccccc1Cn1c(=O)c(C(=O)N2CCOCC2)nc2cccnc21	-21%	.	2%	.
COc1cccc(-c2cn3cc(C(=O)NCC4CCCCC4)nc3s2)c1	?	.	22µM*	.
C[C@@H]1C(=O)O[C@H]2[C@H]1CC[C@@]1(C)Cc3sc(Nc4ccc(O)cc4)nc3[C@@H](C)[C@H]21	63µM*	?	35µM*	?
Cc1nc(-c2ccc(F)cc2)n(CC(=O)Nc2cccc(C#N)c2)c(=O)c1CCO	?	i	?	-21%
O=C(NCc1cccc(C(F)(F)F)c1)c1cn2cc(-c3ccc(F)cc3)sc2n1	40µM*	.	?	.
O=C(NCc1ccc(Cl)cc1)c1cn2cc(-c3ccc(F)cc3)sc2n1	?	.	28µM*	.
CCCCc1cc(C[C@H]2CNCC[C@H]2CC(=O)NCc2ccc(F)cc2)no1	?	i	?	?
Nc1nc(C2CC(N)C2)cc(N2CCN(C3CCCC3)C(=O)C2)n1 (centres undefined)	-1%	i	-3%	1%
COc1ccccc1-c1cccc(CN2CCCC(C(=O)Nc3ccc(F)cc3)C2)c1 (centres undefined)	?	.	13µM*	.
O=C(c1nnc(CN2CCOCC2)n1-c1ccccc1)N1CCC[C@@H]1C(c1ccccc1)c1ccccc1	?	i	?	-2%
COc1cncc(Nc2cnc3ccc(-c4ccccc4OC)nn23)c1	?	i	?	?
C[C@@]12C(=O)N(CC3CC3)c3ccccc3[C@@H]1[C@@H](C(N)=O)CN2C(=O)c1ccc(F)cc1	-21%[46.1 µM]	.	?	.
CCOc1ccc(C2Cn3nnc(-c4nc(-c5cccc(OCC)c5)no4)c3CO2)cc1 (centres undefined)	-7%	i	-8%	-1%
CN(Cc1ccc(-c2ccccc2)cc1)Cc1cccnc1	?	50µM*	?	8.9µM*
O=C(NCC(=O)N1CCC(c2ccccc2)CC1)c1cccc(-c2ccsc2)c1	?	.	35µM*	.
Cn1ncc2c(C(=O)NCc3ccc(Cl)cc3)cc(-c3cccc(F)c3)nc21	32µM*	.	40µM*	.
CCC(CC)NC(=O)C1CCN(C(=O)c2ncn3c2COC(c2ccc(F)cc2)C3)CC1 (centres undefined)	i	?	-14%	5%
Cn1cc(C2CCN(C(=O)c3c(Cl)cc(Cl)cc3Cl)CC2)c2ccccc21	?	i	?	-12%
SMILES	3T3 cytotox	Luciferase inh	HEK cytotox	NPR1 antag
O=C(c1ccccc1)N1Cc2ccccc2CC2(CCCCN2CC2CCNC2)C1 (centres undefined)	?	.	79µM*	.
CC(C)c1ccc([S+](=O)([O-])N2CC(CNC(=O)c3cnn(C)c3)C3(CN(c4ccccc4)C3)C2)cc1 (centres undefined)	?	i	?	-12%
COc1ccc(CN2CCCC(c3cc(=O)[nH]c(C)n3)C2)c(OC)c1C (centres undefined)	?	i	45µM*	5%
COc1cccc(-c2cc(C(=O)N3CCC(C#N)CC3)c3cnn(C)c3n2)c1	-23%	.	-21%	.
CN(C)c1cccc(C(=O)N2CCC3(CC2)N=C(c2ccccc2)NO3)c1	-11%	?	-30%	-2%
CN(C)c1nc(NCCN2CCOC2=O)ncc1F	-4%	i	-14%	-4%
COc1ccc(CN2Cc3[nH]nc(-c4ccccc4)c3CC2=O)cc1	?	i	i	-1%[70.6 µM]
COc1ccccc1-c1cn2c(n1)CO[C@@H](CNC(=O)c1ccc(Cl)cc1)C2	?	i	100µM*	-10%[70.6 µM]
COCCNC(=O)c1ccc2c(c1)N(C)C(CC(=O)N(C)CC(C)C)CO2 (centres undefined)	-23%	i	?	0%
CC1CCCN(c2ncnc3c2CN(C2CCCNCC2)C(=O)CN3C)C1 (centres undefined)	i	.	-4%	.
COc1cccc(C(=O)N(C)Cc2ccccc2C(F)(F)F)c1	?	i	100µM*	0%[70.6 µM]
Cc1cc(Cl)ccc1NC(=O)N1C[C@H](c2nc(-c3cccnc3)no2)[C@@H](C)C1	-25%	i	45µM*	-21%
Cc1ccc(C(=O)Nc2ccc3c(N4CCOCC4)ncnc3c2)cc1	?	16µM*	?	-17%
CC(C)C(=O)N1CCN(c2nc3c(s2)CC(C(=O)NC2CCN(C)CC2)CC3)CC1 (centres undefined)	-8%	i	-4%	-1%
O=C(c1ccc(F)c(F)c1)N1CCC2(CC1)NC(=O)N(Cc1ccc(F)cc1)C2=O	?	i	?	-12%
CCCS(=O)(=O)N1CCC2(CC1)C(=O)N(c1cccc(F)c1)C2c1ccccc1 (centres undefined)	-27%	.	25µM*	.
O=[S+]1([O-])NCC2(CCCN(Cc3cccc(C(F)(F)F)c3)C2)Oc2ncccc21 (centres undefined)	-28%	.	?	.
O[C@@H]1C[C@@H](c2nc(-c3ccc4c(c3)OCO4)no2)N(CC2CC2)C1	-27%[174 µM]	22µM*	?	-13%[70.6 µM]
Cc1ccc2c(n1)OC(Cn1cccc1)CN(CCC1=CCCCC1)C2=O (centres undefined)	?	.	89µM*	.
COc1ccc(NC(=O)c2ccc3nc(-c4ccccn4)oc3c2)cc1	-39%	.	25µM*	.
Cc1noc(C)c1-c1cc2cc(CO)oc2c(N2CCN(c3ccccn3)CC2)n1	?	i	71µM*	-15%[70.6 µM]
CCOc1ccccc1NC(=O)CN1C(=O)NC(c2ccc(Cl)cc2)C2=C1COC2=O (centres undefined)	?	i	?	-2%
O=C(NCc1ccc(F)cc1)N1CCCC(Cc2nncn2-c2ccccc2)C1 (centres undefined)	?	i	-21%	-9%
